{"source": "PubChem BioAssay (NCATS)", "note": "Values without a mark were called inactive. Inconclusive results are not listed. Active and inactive are the calls of the source. Unless noted, calls come from the whole dose curve; as a rule, active = well fitted curve in the direction sought with a large enough effect; inconclusive = small, poorly fitted or top-dose-only effect, or another doubt; inactive = no such curve, though single readings can be large; an effect the other way counts as inactive or inconclusive."}
{"biological_target": "Cytochrome P450 3A4 (Homo sapiens) (UniProt P08684)", "sequence (P08684 whole entry, looked up)": "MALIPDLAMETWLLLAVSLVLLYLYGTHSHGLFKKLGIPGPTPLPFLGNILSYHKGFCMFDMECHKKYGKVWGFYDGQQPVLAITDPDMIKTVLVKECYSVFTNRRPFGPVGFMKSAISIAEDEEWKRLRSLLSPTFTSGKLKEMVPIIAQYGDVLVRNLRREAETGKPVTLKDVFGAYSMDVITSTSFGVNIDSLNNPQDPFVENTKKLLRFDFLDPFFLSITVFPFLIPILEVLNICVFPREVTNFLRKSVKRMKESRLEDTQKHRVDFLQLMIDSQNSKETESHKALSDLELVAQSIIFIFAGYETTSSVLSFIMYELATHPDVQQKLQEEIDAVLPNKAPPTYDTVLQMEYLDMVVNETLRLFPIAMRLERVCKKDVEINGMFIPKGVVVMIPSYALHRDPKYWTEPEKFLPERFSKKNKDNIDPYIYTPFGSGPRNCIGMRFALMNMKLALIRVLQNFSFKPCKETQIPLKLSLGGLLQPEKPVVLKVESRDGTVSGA", "assay": "qHTS Assay for Inhibitors and Substrates of Cytochrome P450 3A4 (AID 884); note: % is set by controls: 0 for no effect and ±100 for the full control effect; nearly all actives have a fitted effect of over 50% in size", "conditions": "recombinant CYP3A4, Luciferin-PPXE luminescence; series mostly up to 57.1 µM; activity change, negative = inhibition: at the top concentration", "outline": "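Luminescent readout of luciferin produced by CYP3A4 (20 nM) dealkylation of Luciferin-PPXE, 25 uM (its KM). NADPH-driven reaction ran 60 min at RT after 10 min compound preincubation; data scaled to 57 uM ketoconazole as 100% inhibition.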", "units": {"activity change, negative = inhibition": "%"}}
{"smiles": "CC(C)NCC(O)c1cc(O)cc(O)c1", "note": "(stereo unspecified)", "activity change, negative = inhibition": -17.9}
{"smiles": "C=CCc1ccccc1OCC(O)CNC(C)C", "note": "(stereo unspecified)", "activity change, negative = inhibition": 12}
{"smiles": "CC(C)(Oc1ccc(CCNC(=O)c2ccc(Cl)cc2)cc1)C(=O)O", "activity change, negative = inhibition": -7.54}
{"smiles": "CCCCCN(CCCCC)C(=O)C(CCC(=O)O)NC(=O)c1ccc(Cl)c(Cl)c1", "note": "(stereo unspecified)", "activity change, negative = inhibition": -21.1}
{"smiles": "Fc1ccc(C(c2ccc(F)cc2)N2CCN(C/C=C/c3ccccc3)CC2)cc1", "activity change, negative = inhibition": 15.8}
{"smiles": "CCCN(CCC)C(=O)C(CCC(=O)O)NC(=O)c1ccccc1", "note": "(stereo unspecified)", "activity change, negative = inhibition": -9.45}
{"smiles": "CN(C)CCN(Cc1cccs1)c1ccccn1", "activity change, negative = inhibition": -16.2}
{"smiles": "Nc1c2c(nc3ccccc13)CCCC2O", "note": "(stereo unspecified)", "activity change, negative = inhibition": -0.293}
{"smiles": "CC(=O)OC(C)C[N+](C)(C)C", "note": "(stereo unspecified)", "activity change, negative = inhibition": -8.82}
{"smiles": "CCCNC(C)C(=O)Nc1ccccc1C", "note": "(stereo unspecified)", "activity change, negative = inhibition": -25.9}
{"test_system": "not listed separately", "assay": "qHTS Assay for Identification of Small Molecule Antagonists for NFkB Signaling Pathway (AID 895; active = well fitted inhibition curve with a large enough effect in the signal ratio, with a control signal flat, not every such curve was filed as active; the % refers to the signal ratio; note: potency is the fitted concentration of half-maximal effect; for activity change, negative = inhibition: % is set by controls: 0 for no effect and ±100 for the full control effect)", "conditions": "NFkB beta-lactamase reporter cells, FRET ratio 460/530, stimulated with 10 pM TNF alpha; series mostly up to 38.3 µM; activity change, negative = inhibition: at the top concentration", "outline": "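Beta-lactamase reporter read-out (460 and 530 nm emission ratio, 405 nm excitation, 2 hrs substrate loading RT) after 5 hr stimulation with 10 pM TNF alpha in compound-treated NFkB-bla ME-180 cells in low-serum medium.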", "units": {"activity change, negative = inhibition": "%"}}
{"smiles": "CCN(CC)CC(=O)Nc1c(C)cccc1C", "activity change, negative = inhibition": -16.5}
{"smiles": "Cc1nc2c([nH]1)c(=O)n(C)c(=O)n2Cc1ccco1", "Potency": "0.0631 µM (active)"}
{"smiles": "N[C@@H](COP(=O)(O)O)C(=O)O", "activity change, negative = inhibition": 5.03}
{"smiles": "CN1CCN(C2=Nc3ccccc3Oc3ccc(Cl)cc32)CC1", "activity change, negative = inhibition": 2.42}
{"smiles": "C[n+]1cc2c3c(ccc2c2ccc4cc5c(cc4c21)OCO5)OCO3", "Potency": "10 µM (active)"}
{"biological_target": "Cytochrome P450 2C19 (Homo sapiens) (UniProt P33261)", "sequence (P33261 whole entry, looked up)": "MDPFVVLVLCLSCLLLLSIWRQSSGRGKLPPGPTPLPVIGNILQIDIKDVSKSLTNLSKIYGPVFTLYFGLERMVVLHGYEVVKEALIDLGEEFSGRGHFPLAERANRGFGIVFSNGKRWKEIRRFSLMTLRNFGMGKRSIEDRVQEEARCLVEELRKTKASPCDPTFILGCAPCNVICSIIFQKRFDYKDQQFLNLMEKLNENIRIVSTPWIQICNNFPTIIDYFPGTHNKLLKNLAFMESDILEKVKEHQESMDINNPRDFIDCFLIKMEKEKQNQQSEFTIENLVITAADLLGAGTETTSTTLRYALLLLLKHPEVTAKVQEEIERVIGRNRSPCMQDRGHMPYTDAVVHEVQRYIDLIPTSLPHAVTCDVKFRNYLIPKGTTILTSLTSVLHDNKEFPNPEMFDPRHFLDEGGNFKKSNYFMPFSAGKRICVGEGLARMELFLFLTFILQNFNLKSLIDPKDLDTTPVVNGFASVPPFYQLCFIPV", "assay": "qHTS Assay for Inhibitors and Substrates of Cytochrome P450 2C19 (AID 899); note: nearly all actives have a fitted effect of over 60% in size; note: potency is the fitted concentration of half-maximal effect; for activity, negative = inhibition: % is set by controls: 0 for no effect and ±100 for the full control effect", "conditions": "recombinant CYP2C19, luciferin-H EGE luminescence; series mostly up to 57.1 µM; activity, negative = inhibition: at the top concentration", "outline": "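Reactions contain 5nM enzyme, 10uM Luciferin-H EGE (KM) and 50mM KPO4; compound preincubates 10 min at 37C, NADPH regeneration starts turnover for 60 min. Luminescence after detection reagent gives activity.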"}
{"smiles": "Cc1nc2c([nH]1)c(=O)n(C)c(=O)n2Cc1ccco1", "activity, negative = inhibition": "42%"}
{"smiles": "O=C(CCNNC(=O)c1ccncc1)NCc1ccccc1", "activity, negative = inhibition": "-37.8%"}
{"smiles": "N[C@@H](COP(=O)(O)O)C(=O)O", "activity, negative = inhibition": "48.9%"}
{"smiles": "COc1ccc2c(c1OC)C(=O)O[C@@H]2[C@H]1c2c(cc3c(c2OC)OCO3)CCN1C", "Potency": "0.158 µM (active)"}
{"smiles": "C[n+]1cc2c3c(ccc2c2ccc4cc5c(cc4c21)OCO5)OCO3", "Potency": "6.31 µM (active)"}
{"smiles": "CN(C)CCOC(=O)COc1ccc(Cl)cc1", "activity, negative = inhibition": "49.5% [at 25.6 µM]"}
{"test_system": "not listed separately", "assay": "Confirmation and Secondary Assay for Modulators of Hemoglobin Beta Chain Splicing at IVS2 654 locus (AID 910);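 note: HeLa cells stably carrying EGFP split by mutant beta-globin IVS2-654 intron; per-well total GFP intensity by laser scanning cytometry after 2-day treatment; % of control where 0% means no effect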", "conditions": "HeLa EGFP-654 splicing reporter, GFP fluorescence, 48 h; series mostly up to 46.1 µM; activation (splicing correction): at the top concentration", "outline": "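Readout: per-well total peak green fluorescence (488 nm ex, 500–520 nm em) from objects 5–250 µm, reflecting correct splicing of an EGFP-654 reporter. Compounds were applied for 2 days at 37 °C to overnight-plated HeLa EGFP-654 cells; controls were DMSO and 500 nM IVS2-654 PNA.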"}
{"smiles": "CCN(CC)CC(=O)Nc1c(C)cccc1C", "activation (splicing correction)": "-3%"}
{"smiles": "CC(C)NCC(O)c1cc(O)cc(O)c1", "note": "(stereo unspecified)", "activation (splicing correction)": "1.62%"}
{"smiles": "C=CCc1ccccc1OCC(O)CNC(C)C", "note": "(stereo unspecified)", "activation (splicing correction)": "2.27% [at 38.3 µM]"}
{"smiles": "CC(C)(Oc1ccc(CCNC(=O)c2ccc(Cl)cc2)cc1)C(=O)O", "activation (splicing correction)": "11.3%"}
{"smiles": "CCCCCN(CCCCC)C(=O)C(CCC(=O)O)NC(=O)c1ccc(Cl)c(Cl)c1", "note": "(stereo unspecified)", "activation (splicing correction)": "-1.39% [at 38.3 µM]"}
{"smiles": "Fc1ccc(C(c2ccc(F)cc2)N2CCN(C/C=C/c3ccccc3)CC2)cc1", "activation (splicing correction)": "2.12%"}
{"smiles": "CCCN(CCC)C(=O)C(CCC(=O)O)NC(=O)c1ccccc1", "note": "(stereo unspecified)", "activation (splicing correction)": "7.92%"}
{"smiles": "CC(C)(C)NCC(O)c1cc(O)cc(O)c1", "note": "(stereo unspecified)", "activation (splicing correction)": "3.2%"}
{"smiles": "Cc1ccc(/C(=C\\CN2CCCC2)c2ccccn2)cc1", "activation (splicing correction)": "-2.29%"}
{"smiles": "CN1CCN(C2=Nc3ccccc3Oc3ccc(Cl)cc32)CC1", "activation (splicing correction)": "-0.86%"}
{"smiles": "CCN(CC)CCNC(=O)c1ccc(NC(C)=O)cc1", "activation (splicing correction)": "7.75%"}
{"smiles": "CN(C)CCN(Cc1cccs1)c1ccccn1", "activation (splicing correction)": "5.92%"}
{"smiles": "CN/C(=C\\[N+](=O)[O-])NCCSCc1ccc(CN(C)C)o1", "activation (splicing correction)": "3.56%"}
{"smiles": "CN(C)CCCN1c2ccccc2Sc2ccccc21", "activation (splicing correction)": "-1.12%"}
{"smiles": "Cc1ccc(S(=O)(=O)NC(=O)NN2CCCCCC2)cc1", "activation (splicing correction)": "3.49%"}
{"smiles": "CC(N=C(NC#N)Nc1ccncc1)C(C)(C)C", "note": "(stereo unspecified)", "activation (splicing correction)": "-0.773%"}
{"smiles": "Nc1c2c(nc3ccccc13)CCCC2O", "note": "(stereo unspecified)", "activation (splicing correction)": "2.96% [at 38.3 µM]"}
{"smiles": "COCCc1ccc(OCC(O)CNC(C)C)cc1", "note": "(stereo unspecified)", "activation (splicing correction)": "2.47%"}
{"smiles": "CC(C)COCC(CN(Cc1ccccc1)c1ccccc1)N1CCCC1", "note": "(stereo unspecified)", "activation (splicing correction)": "-4.54%"}
{"smiles": "CCN(CC)CCOCCOC(=O)C1(c2ccccc2)CCCC1", "activation (splicing correction)": "3.19%"}
{"smiles": "C[n+]1cc2c3c(ccc2c2ccc4cc5c(cc4c21)OCO5)OCO3", "activation (splicing correction)": "-9.45%"}
{"smiles": "OC(CCN1CCCCC1)(c1ccccc1)C1CCCCC1", "note": "(stereo unspecified)", "activation (splicing correction)": "4.01%"}
{"smiles": "CC(=O)OC(C)C[N+](C)(C)C", "note": "(stereo unspecified)", "activation (splicing correction)": "-4.06%"}
{"smiles": "CCn1nc(C(=O)O)c(=O)c2cc3c(cc21)OCO3", "activation (splicing correction)": "3.93%"}
{"smiles": "COC(=O)C1=C(C)NC(C)=C(C(=O)OCCN(C)Cc2ccccc2)C1c1cccc([N+](=O)[O-])c1", "note": "(stereo unspecified)", "activation (splicing correction)": "-7.34%"}
{"smiles": "CN(C)CCOC(=O)COc1ccc(Cl)cc1", "activation (splicing correction)": "-0.597%"}
{"smiles": "CCCCNc1ccc(C(=O)OCCN(C)C)cc1", "activation (splicing correction)": "6.77%"}
{"smiles": "c1ccc2c(c1)CCCC2C1=NCCN1", "note": "(stereo unspecified)", "activation (splicing correction)": "8.55%"}
{"smiles": "CNCCCN1c2ccccc2CCc2ccccc21", "activation (splicing correction)": "0.97%"}
{"smiles": "CCCNC(C)C(=O)Nc1ccccc1C", "note": "(stereo unspecified)", "activation (splicing correction)": "1.76%"}
